Unmarked numbers belong to inactive results. For some of these results: Entries with a potency or affinity are not part of this list. Calls of active or inactive are those of the source. Unless noted, no rule for the calls is given here.
Tests used:
[1] = antimalarial activity against Dd2 strain (AID 2302;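 active = growth inhibition above 50% at the single 2 µM test dose, taken to imply half-maximal potency below 2 µM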;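 also: 0% = DMSO untreated growth and 100% = chloroquine plus artemisinin killed control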); settings: P. falciparum Dd2 in RBCs, LDH growth readout, 72 h; at 2 µM; hits give high values
[2] = HepG2 cytotoxicity, primary screen, cytotoxicity control for P. falciparum antimalarial project, cell-based, ATP luminescence (AID 2303;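 active = inhibition above 50%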;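 also: 0% = DMSO wells and 100% = digitonin-killed cells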); settings: HepG2 viability, 24-48 h, at 10 µM, hits give high values
[3] = target: L-lactate dehydrogenase (Plasmodium falciparum (isolate CDC / Honduras)) (UniProt Q27743); experiment: PfLDH activity inhibition – cell lysate, 3D7 strain, counter-screen for P. falciparum growth inhibition project (AID 2304);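 also: 0% = vehicle and 100% = reference inhibitor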; settings: P. falciparum 3D7 crude extract, LDH APAD/NBT absorbance; at 2 µM; hits give high values
Chain of L-lactate dehydrogenase (Plasmodium falciparum (isolate CDC / Honduras)) (Q27743 whole entry, looked up): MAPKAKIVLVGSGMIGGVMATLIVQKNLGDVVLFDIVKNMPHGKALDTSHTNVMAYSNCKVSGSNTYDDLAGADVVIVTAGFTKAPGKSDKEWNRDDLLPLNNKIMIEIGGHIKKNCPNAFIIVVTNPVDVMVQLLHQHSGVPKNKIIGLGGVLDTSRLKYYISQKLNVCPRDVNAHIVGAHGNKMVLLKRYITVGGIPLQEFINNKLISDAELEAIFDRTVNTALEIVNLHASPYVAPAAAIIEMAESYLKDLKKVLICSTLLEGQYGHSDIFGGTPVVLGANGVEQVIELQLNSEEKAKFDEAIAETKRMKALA

[4] = inhibition of 3D7 malaria parasite growth – strain 3D7 (AID 2306);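 also: 0% = DMSO wells and 100% = chloroquine plus artemisinin control wells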; settings: P. falciparum 3D7 erythrocytic growth, LDH absorbance, 72 h; at 2 µM; hits give high values
[5] = target: Calcium-dependent protein kinase 1 (Plasmodium falciparum (isolate 3D7)) (UniProt P62344); experiment: PfCDPK1 kinase inhibitors, biochemical, TCAMS library (AID 1159585; cut-off not given, nearly all actives have IC50 up to about 0.98 µM;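 also: inhibitors leave more ATP so luminescence rises with inhibition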); settings: recombinant PfCDPK1, Kinase-Glo ATP depletion luminescence
Chain of Calcium-dependent protein kinase 1 (Plasmodium falciparum (isolate 3D7)) (P62344 whole entry, looked up): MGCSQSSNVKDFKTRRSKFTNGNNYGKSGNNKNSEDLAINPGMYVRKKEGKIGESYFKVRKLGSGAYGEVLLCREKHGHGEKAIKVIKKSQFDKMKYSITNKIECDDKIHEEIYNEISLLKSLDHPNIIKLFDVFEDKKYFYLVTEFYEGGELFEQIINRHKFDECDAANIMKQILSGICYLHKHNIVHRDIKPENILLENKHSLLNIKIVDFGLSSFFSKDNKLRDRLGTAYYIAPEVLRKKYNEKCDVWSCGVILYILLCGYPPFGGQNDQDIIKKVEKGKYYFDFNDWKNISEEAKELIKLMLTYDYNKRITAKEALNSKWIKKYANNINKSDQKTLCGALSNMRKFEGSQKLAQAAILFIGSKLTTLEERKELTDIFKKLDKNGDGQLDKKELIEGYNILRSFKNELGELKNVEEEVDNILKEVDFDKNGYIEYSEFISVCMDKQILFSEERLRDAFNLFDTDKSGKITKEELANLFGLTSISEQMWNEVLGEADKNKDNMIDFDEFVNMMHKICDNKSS

[6] = target: Plasmodium falciparum protein kinase 6 (PK6, PF3D7_1337100) (UniProt Q8IDW1); experiment: PfPK6 kinase inhibitors, biochemical, TCAMS library (AID 1159586); settings: recombinant PfPK6, Kinase-Glo ATP depletion luminescence
Chain of Plasmodium falciparum protein kinase 6 (PK6, PF3D7_1337100) (Q8IDW1 1-305): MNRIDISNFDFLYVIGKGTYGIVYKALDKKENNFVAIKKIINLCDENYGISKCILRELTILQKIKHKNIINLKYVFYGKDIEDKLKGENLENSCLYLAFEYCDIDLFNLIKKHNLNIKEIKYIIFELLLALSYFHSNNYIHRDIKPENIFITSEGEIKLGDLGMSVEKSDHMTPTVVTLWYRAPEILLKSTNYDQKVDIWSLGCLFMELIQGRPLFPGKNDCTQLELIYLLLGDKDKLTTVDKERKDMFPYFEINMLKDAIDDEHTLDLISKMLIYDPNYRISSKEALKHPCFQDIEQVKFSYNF

[7] = target: Protein kinase 7 (PK7), Plasmodium falciparum 3D7 (PF3D7_0213400) (UniProt Q7YTF7); experiment: inhibition of Plasmodium PK7 catalytic activity – biochemical, TCAMS antimalarial set, Kinase-Glo luminescence (AID 1159587); settings: recombinant PfPK7, Kinase-Glo ATP depletion luminescence
Chain of Protein kinase 7 (PK7), Plasmodium falciparum 3D7 (PF3D7_0213400) (Q7YTF7 1-343): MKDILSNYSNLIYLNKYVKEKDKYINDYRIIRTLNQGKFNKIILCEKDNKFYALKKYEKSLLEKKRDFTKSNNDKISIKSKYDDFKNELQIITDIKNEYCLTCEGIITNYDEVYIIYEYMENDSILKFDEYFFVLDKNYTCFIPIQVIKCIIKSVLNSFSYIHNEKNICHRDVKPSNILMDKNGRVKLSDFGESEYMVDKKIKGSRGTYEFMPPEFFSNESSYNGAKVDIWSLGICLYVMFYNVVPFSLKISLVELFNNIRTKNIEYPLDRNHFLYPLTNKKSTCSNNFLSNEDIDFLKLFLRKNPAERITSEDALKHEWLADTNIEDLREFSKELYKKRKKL

[8] = target: Calcium-dependent protein kinase 4 (Plasmodium falciparum (isolate 3D7)) (UniProt Q8IBS5); experiment: PfCDPK4 kinase inhibitors, biochemical, TCAMS library (AID 1159588; cut-off not given, nearly all actives have IC50 up to about 0.91 µM); settings: recombinant PfCDPK4, Kinase-Glo ATP depletion luminescence
Chain of Calcium-dependent protein kinase 4 (Plasmodium falciparum (isolate 3D7)) (Q8IBS5 whole entry, looked up): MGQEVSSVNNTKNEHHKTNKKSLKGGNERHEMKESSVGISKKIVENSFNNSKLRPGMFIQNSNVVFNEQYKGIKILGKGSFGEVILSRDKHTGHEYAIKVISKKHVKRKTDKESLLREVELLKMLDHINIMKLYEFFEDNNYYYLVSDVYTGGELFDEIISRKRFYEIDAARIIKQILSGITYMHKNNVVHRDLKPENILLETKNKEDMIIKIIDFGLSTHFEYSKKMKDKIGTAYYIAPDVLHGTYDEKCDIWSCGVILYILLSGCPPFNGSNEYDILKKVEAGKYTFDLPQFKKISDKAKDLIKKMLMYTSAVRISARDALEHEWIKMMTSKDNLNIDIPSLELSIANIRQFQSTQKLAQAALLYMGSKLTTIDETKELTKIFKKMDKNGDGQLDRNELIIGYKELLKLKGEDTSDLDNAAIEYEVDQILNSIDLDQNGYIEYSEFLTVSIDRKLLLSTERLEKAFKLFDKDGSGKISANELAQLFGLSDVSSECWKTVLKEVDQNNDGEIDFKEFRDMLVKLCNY

| SMILES | growth inhibition [1] | inhibition [2] | inhibition [3] | growth inhibition [4] | outcome [5] | outcome [6] | outcome [7] | outcome [8] |
| --- | --- | --- | --- | --- | --- | --- | --- | --- |
| Nc1nc(-c2ccc3c(Nc4ccc(F)c(Cl)c4)ccnc3c2)cs1 | 88% (active) | 13% | 0% | 100% (active) | inactive | inactive | inactive | inactive |
| OC(c1cc(C(F)(F)F)nc2c(F)cccc12)C1CCCCN1 (stereo not given) | 74% (active) | -4% | -2% | 98% (active) | inactive | inactive | inactive | inactive |
| CCN(CCN(C)C)Cc1ccc(-c2ccc(NS(=O)(=O)c3cccc(Cl)c3)cc2)cc1 | 40% | 43% | 4% | 97% (active) | inactive | inactive | inactive | inactive |
| CC1CCCN(S(=O)(=O)c2ccc(NC(=O)c3cc(-c4ccccc4O)n[nH]3)cc2)C1 (stereo not given) | 49% | 12% | 3% | 93% (active) | inactive | inactive | inactive | inactive |
| O=C(Nc1ccc(Cl)cc1)c1cccc(S(=O)(=O)NC2CCN(CC3CCCCC3)C2)c1 (stereo not given) | 41% | 80% (active) | -2% | 90% (active) | inactive | inactive | inactive | inactive |
| CC(C)NC(C)(C)CN(Cc1ccc(-c2ccc(C(F)(F)F)cc2)cc1)C(=O)Cn1c(CCc2cccc(F)c2F)nc(=O)c2ccccc21 | 68% (active) | 44% | 3% | 94% (active) | inactive | inactive | inactive | inactive |
| NC(=NCCc1ccc(Cl)c(Cl)c1)c1ccc2ccccc2c1 | 29% | 60% (active) | -3% | 100% (active) | inactive | inactive | inactive | inactive |
| COc1cc2nc(N3CCC(CNC(=O)c4cc(Br)c(Br)s4)CC3)nc(N)c2cc1OC | 97% (active) | 22% | 2% | 101% (active) | inactive | inactive | inactive | inactive |
| COC(=O)c1cccc(CNCc2cccc(-c3cccc(-c4nc5c(C)cccc5[nH]4)c3)c2)c1 | 47% | -1% | 3% | 101% (active) | inactive | inactive | inactive | inactive |
| COCCn1c(SC(C)C(=O)Nc2cc(C(F)(F)F)ccc2Cl)nc2ccccc2c1=O (stereo not given) | 95% (active) | 8% | 4% | 97% (active) | inactive | inactive | inactive | inactive |
| CN(C)CC(=O)Nc1cccc(Nc2nccc(NCC(O)c3ccccc3)n2)c1 (stereo not given) | 3% | 30% | -5% | 102% (active) | inactive | inactive | inactive | inactive |
| CC(C)(C)c1cc2cc(Nc3ccnc4cc(-c5nccs5)ccc34)ccc2[nH]1 | 97% (active) | 5% | -1% | 101% (active) | inactive | inactive | inactive | inactive |
| c1cc(CNCCN2CCNCC2)cc(-c2cccc(-c3nc4ccccc4[nH]3)c2)c1 | 1% | 11% | -3% | 89% (active) | inactive | inactive | inactive | inactive |
| Cc1cccnc1Nc1nc(-c2ccccn2)cs1 | 99% (active) | 60% (active) | -1% | 96% (active) | inactive | inactive | inactive | inactive |
| O=C(/C=C/c1ccccc1)N1CCOC(CCN2CCC(c3ccccc3)CC2)(c2ccc(Cl)c(Cl)c2)C1 (stereo not given) | 63% (active) | 4% | 2% | 89% (active) | inactive | inactive | inactive | inactive |
| COc1ccc2nccc([C@@H](O)CN3CCC(NC(=O)C(c4cc5ccccc5s4)N4CCN(c5ccccc5OC)CC4)CC3)c2c1 (stereo not given in full) | 88% (active) | 21% | -2% | 100% (active) | inactive | inactive | inactive | inactive |
| CCCCCC(C)C(C)c1cc(O)c2c(c1)OC(C)(C)CC2(O)c1ccccn1 (stereo not given) | 3% | -2% | -5% | 98% (active) | inactive | inactive | inactive | inactive |
| CC(C)COc1ccc(Cl)cc1Cc1ccc(-c2nc3c(F)cccc3[nH]2)o1 | 47% | 15% | -1% | 98% (active) | inactive | inactive | inactive | inactive |
| CCCCN(C(=O)c1ccccc1Cl)c1nnc(-c2ccccc2C)s1 | 86% (active) | 12% | 0% | 90% (active) | inactive | inactive | inactive | inactive |
| CN(C)CCN(C)Cc1ccc(-c2cccc(NC(=O)c3ccc(Cl)cc3)c2)cc1 | 71% (active) | 69% (active) | -5% | 97% (active) | inactive | inactive | inactive | inactive |

From PubChem BioAssay
